Results reported in PubChem BioAssay (NCATS).
“And” between values parts separate entries of the source, which are not always exact repeats. Equal values may be shown once. Results filed as inconclusive are left out. Entries that show only a call come without a potency. Where a structure was tested more than once in an assay, its records may differ in their call. The source made the active and inactive calls. Unless noted, the call rests on the fitted dose curve; in most records, active means well fitted curve in either direction with a large enough effect (not every such curve was filed as active); inconclusive means small, poorly fitted or top-dose-only effect, or another doubt; inactive means flat fitted curve, though single readings scatter.

How the values were obtained:
[1] = AP1 Signaling Pathway (AID 357);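 further: ME-180 reporter cells stimulated with EGF at its EC50 level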
How it was run: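 AP-1-bla ME-180 cells, Opti-MEM + 0.5% dialyzed FBS, plated overnight 37 °C. Cpd titration + EC50 EGF, 5 h 37 °C. CCF4 2.5 h RT; ex 405, em 460/530 ratio → %activity, AC50.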

[2] = NFAT Signaling Pathway (AID 444); details: Jurkat NFAT-bla M1, carbachol, beta-lactamase ratio, 5 h;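 further: carbachol stimulus at about its EC50 of 1 µM final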
How it was run: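 Read-out: CCF4 FRET ratio (460 nm/530 nm) after 1 h RT dye loading, used for %activity and AC50 from titration series. Cells: Jurkat NFAT-β-lactamase/M1 line, treated with compound plus 1 uM carbachol for 5 h, 37 °C.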

[3] = Stat Signaling Pathway (AID 446);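 further: ME-180 cervical cancer cells given 40 pM IL-6 alongside compound; SIE-controlled beta-lactamase reporter measured as 460/530 nm FRET emission ratio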
How it was run: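 Overnight-plated ME-180 cells bearing a STAT Inducible Element beta-lactamase reporter; 5 h co-exposure to compound and 40 pM IL-6; values normalized to 300 pM IL-6 and 125 nM JAK inhibitor controls.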

[4] = target: Glucocorticoid receptor (Homo sapiens) (UniProt P04150); test: GR-GFP Redistribution (AID 450;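 active means compounds whose dose series gives a full or clear partial fitted curve of increased nuclear translocation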; further: potency means the concentration at half of the fitted maximal effect); details: U2OS GR-GFP nuclear translocation, laser cytometry, 2 h
[5] = target: Glucocorticoid receptor (Homo sapiens) (UniProt P04150); test: GR-EFC Redistribution (AID 451; calls by dose curve; further: potency means the concentration at half of the fitted maximal effect); details: CHO-K1 GR-EFC translocation, beta-gal luminescence, 2 h
How it was run: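 Translocation of GR-ED fusion to nuclear EA restores b-gal, read by luminescence after 1 h room-temperature detection. Engineered CHO-K1 biosensor cells, 1,000/well, exposed 2 h at 37 C to titrations up to 46 uM final.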

[6] = target: Mitogen-activated protein kinase 10 (Mus musculus) (UniProt Q61831); test: JNK3 AlphaScreen Assay (AID 530);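 further: kinase came from lysate of stimulated human HepG2 cells; signal reports phosphorylation of biotinylated GST-cJun 1-79 at Ser73 with 10 µM ATP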
How it was run: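 qHTS titrations with 15 min compound pre-incubation before adding ATP (10 uM final). Read-out: AlphaScreen of Ser73-phosphorylated biotin-GST-cJun using HepG2 lysate JNK3 activated by IL-1β and TNFα.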

[7] = target: Cytochrome P450 1A2 (Homo sapiens) (UniProt P05177); test: p450-cyp1a2 (AID 410; calls by dose curve; further: potency means the concentration at half of the fitted maximal effect)
How it was run: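 Luminescent demethylation readout: Luciferin-ME (100uM, equal to Km) turned over by 20nM CYP1A2 for 60 min at room temperature after NADPH regeneration addition, following 10 min compound preincubation. Normalization used 57 uM furafylline as full inhibition.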

[8] = Cell Viability - Jurkat (AID 426;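 active means dose-dependent loss of cell ATP signal giving a full or clear fitted curve, ranked by lower potency value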;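 further: potency means the concentration at half of the fitted maximal effect; cells exposed to compound for 40 hours at 37 °C before ATP read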); details: qHTS
How it was run: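 Cytotoxicity taken as drop in cellular ATP (CellTiter-Glo luminescence, 20 min room temperature) after 40 hr, 37C treatment of 5000 Jurkat Clone E6-1 cells per well; concentration-response fitted with Hill equation for AC50.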

[9] = Cell Viability - Hek293 (AID 427;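 active means compounds whose dose-response curve shows a full or clear partial loss of cell viability, called from curve shape rather than a numeric limit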;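 further: potency means the concentration at half of the fitted maximal effect; cells exposed to compound for 40 hours at 37 °C before reading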); details: qHTS
How it was run: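 AC50 values derive from Hill-modelled concentration-response of ATP-based luminescence, normalized between DMSO-only and 100 uM tamoxifen controls. Cells were exposed in complete culture medium for 40 hr at 37 °C before detection.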

[10] = Cell Viability - HepG2 (AID 433; calls by dose curve;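 further: potency means the concentration at half of the fitted maximal effect; potency for ATP loss meaning cytotoxicity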); details: qHTS
How it was run: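 HepG2 hepatocellular carcinoma cells (1500/well) were treated with compounds for 40 h at 37 °C in complete medium; intracellular ATP was read by CellTiter-Glo luminescence. Data were normalized to DMSO and 100 uM tamoxifen, and AC50 came from Hill fits.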

[11] = Cell Viability - MRC5 (AID 434; calls by dose curve;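 further: potency means the concentration at half of the fitted maximal effect; potency reflects cytotoxicity seen as loss of intracellular ATP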); details: MRC5 lung fibroblast viability, qHTS
How it was run: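 AC50 values come from Hill-equation fits of intracellular ATP loss, measured by CellTiter-Glo luminescence. Normal lung fibroblasts (MRC5) had 40 hr compound treatment at 37 C, normalized between DMSO and 100 uM tamoxifen.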

[12] = Cell Viability - N2a (AID 540; active means well fitted curve in the direction sought with a large enough effect; an effect the other way counts as inactive or inconclusive; further: nearly all actives have a fitted effect of over 45% in size); details: N2a mouse neuroblastoma cell viability; activity change, negative = cytotoxicity: at 92.2 µM (top of the series)
How it was run: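 CellTiter-Glo ATP luminescence, read 20 min after reagent at room temperature, reported viability following 40 h compound treatment at 37 °C. N2a mouse neuroblastoma cells seeded 1500/well; Hill equation gave AC50.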

[13] = Cell Viability - HUV-EC-C (AID 542; active means well fitted curve in the direction sought with a large enough effect; an effect the other way counts as inactive or inconclusive; further: nearly all actives have a fitted effect of over 35% in size)
How it was run: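 CellTiter-Glo luminescence measured ATP loss in HUV-EC-C cells (1000/well) after 40 hr compound exposure at 37 °C, in complete culture medium. Concentration-response data were Hill-fitted to give AC50.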

[14] = Cell Viability - H-4-II-E (AID 543; active means well fitted curve in the direction sought with a large enough effect; an effect the other way counts as inactive or inconclusive; further: nearly all actives have a fitted effect of over 35% in size; further: potency means the concentration at half of the fitted maximal effect)
How it was run: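 CellTiter-Glo luminescence (intracellular ATP) measured after 40 h compound exposure at 37 °C in H-4-II-E rat hepatoma cells seeded at 1500/well. Values are AC50s fitted with the standard Hill equation.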

[15] = Cell Viability - SH-SY5Y (AID 544; active means well fitted curve in the direction sought with a large enough effect; an effect the other way counts as inactive or inconclusive; further: nearly all actives have a fitted effect of over 55% in size); details: SH-SY5Y neuroblastoma cell viability; viability change, negative = cytotoxic: at 92.2 µM (top of the series)
How it was run: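 Cytotoxicity measured via ATP-dependent luciferase luminescence (CellTiter-Glo) following 40 h, 37 °C exposure of 1500 SH-SY5Y cells per well. Concentration-response data were fitted with the standard Hill equation to give AC50.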

[16] = Cell Viability - Renal Proximal Tubule (AID 545; active means well fitted curve in the direction sought with a large enough effect; an effect the other way counts as inactive or inconclusive; further: nearly all actives have a fitted effect of over 40% in size)
How it was run: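 Primary rat renal proximal tubule cells (1000/well) were treated with compounds for 40 hr at 37 °C in complete medium. Intracellular ATP was measured by CellTiter-Glo luminescence, and AC50 values came from Hill-equation fits of concentration-response data.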

[17] = Cell Viability - BJ (AID 421; calls by dose curve;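 further: potency means the concentration at half of the fitted maximal effect; cells exposed to compound for 40 hours at 37 °C before readout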); details: BJ fibroblast viability, qHTS
How it was run: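 Quantitative HTS: ATP depletion in BJ cells after 40 hr compound exposure in complete culture medium, detected with CellTiter-Glo; AC50 from standard Hill fits.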

[18] = Cell Viability - SK-N-SH (AID 435; calls by dose curve; further: potency means the concentration at half of the fitted maximal effect); details: SK-N-SH neuroblastoma cell viability qHTS
How it was run: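 SK-N-SH human neuroblastoma cells (1500/well) were exposed to compounds in complete medium for 40 h at 37 °C, and intracellular ATP was then measured by CellTiter-Glo luminescence. AC50 was taken from Hill fits, normalized to DMSO and 100 uM tamoxifen.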

[19] = Cell Viability - NIH 3T3 (AID 541; active means well fitted curve in the direction sought with a large enough effect; an effect the other way counts as inactive or inconclusive; further: nearly all actives have a fitted effect of over 25% in size; further: potency means the concentration at half of the fitted maximal effect); details: NIH 3T3 cell viability, qHTS; activity change, negative = cytotoxicity: at 92.2 µM (top of the series)
How it was run: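 Intracellular ATP (CellTiter-Glo luminescence, 20 min at room temperature) measured after 40 hr compound exposure at 37 °C of 1000 NIH 3T3 mouse fibroblasts/well in complete medium; AC50 derived by Hill-equation modelling of qHTS concentration-response curves.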

[20] = target: Lysosomal acid glucosylceramidase (Homo sapiens) (UniProt P04062); test: Glucocerebrosidase-p2 (AID 348; in the data active means potency below about 10 µM; further: potency means the concentration at half of the fitted maximal effect); details: purified GBA, blue fluorogenic substrate, 40 min
How it was run: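 Normal human glucocerebrosidase (0.2 nM) with blue fluorogenic substrate (80 uM final) in citrate/phosphate pH 5.9 with 10mM sodium taurocholate, 0.01% tween-20; 40 min RT, NaOH/glycine stop; fluorescence Ex 365/Em 440; AC50 from a titration from 0.6 nM upwards.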

Glucocorticoid receptor (Homo sapiens), sequence (P04150 whole entry, looked up, the tested form may be a part): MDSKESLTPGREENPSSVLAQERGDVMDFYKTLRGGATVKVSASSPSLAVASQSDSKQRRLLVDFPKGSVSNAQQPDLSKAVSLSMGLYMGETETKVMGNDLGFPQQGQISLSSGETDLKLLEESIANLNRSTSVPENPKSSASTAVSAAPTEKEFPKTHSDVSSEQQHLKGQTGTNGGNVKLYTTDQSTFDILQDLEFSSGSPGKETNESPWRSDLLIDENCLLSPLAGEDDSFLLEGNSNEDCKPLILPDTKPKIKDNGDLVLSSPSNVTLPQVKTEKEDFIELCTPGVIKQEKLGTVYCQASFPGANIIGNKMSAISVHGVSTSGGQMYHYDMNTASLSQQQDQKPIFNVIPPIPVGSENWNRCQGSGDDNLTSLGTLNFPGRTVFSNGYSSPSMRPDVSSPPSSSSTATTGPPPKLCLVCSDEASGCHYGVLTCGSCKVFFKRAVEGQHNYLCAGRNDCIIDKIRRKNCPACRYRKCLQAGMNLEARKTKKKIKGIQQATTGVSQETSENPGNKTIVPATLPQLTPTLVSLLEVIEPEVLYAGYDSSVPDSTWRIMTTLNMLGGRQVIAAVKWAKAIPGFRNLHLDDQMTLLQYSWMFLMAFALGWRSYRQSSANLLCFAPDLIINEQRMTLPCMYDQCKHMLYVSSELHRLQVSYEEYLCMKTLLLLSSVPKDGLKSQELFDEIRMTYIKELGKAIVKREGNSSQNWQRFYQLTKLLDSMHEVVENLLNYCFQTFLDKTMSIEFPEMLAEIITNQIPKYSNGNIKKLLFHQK
Cytochrome P450 1A2 (Homo sapiens), sequence (P05177 whole entry, looked up): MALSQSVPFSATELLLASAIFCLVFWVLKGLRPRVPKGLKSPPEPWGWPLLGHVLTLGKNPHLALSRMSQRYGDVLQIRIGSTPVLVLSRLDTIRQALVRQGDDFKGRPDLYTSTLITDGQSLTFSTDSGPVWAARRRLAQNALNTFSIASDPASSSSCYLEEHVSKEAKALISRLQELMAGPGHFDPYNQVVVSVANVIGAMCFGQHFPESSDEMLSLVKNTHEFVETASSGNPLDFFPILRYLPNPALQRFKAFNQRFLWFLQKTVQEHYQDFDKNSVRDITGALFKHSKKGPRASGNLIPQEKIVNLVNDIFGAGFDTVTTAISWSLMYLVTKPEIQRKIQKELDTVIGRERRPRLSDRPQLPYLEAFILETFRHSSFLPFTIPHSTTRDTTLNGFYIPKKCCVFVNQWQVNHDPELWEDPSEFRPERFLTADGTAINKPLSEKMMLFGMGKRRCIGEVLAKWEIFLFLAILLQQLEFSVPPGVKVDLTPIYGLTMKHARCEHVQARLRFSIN
Lysosomal acid glucosylceramidase (Homo sapiens), sequence (P04062 whole entry, looked up): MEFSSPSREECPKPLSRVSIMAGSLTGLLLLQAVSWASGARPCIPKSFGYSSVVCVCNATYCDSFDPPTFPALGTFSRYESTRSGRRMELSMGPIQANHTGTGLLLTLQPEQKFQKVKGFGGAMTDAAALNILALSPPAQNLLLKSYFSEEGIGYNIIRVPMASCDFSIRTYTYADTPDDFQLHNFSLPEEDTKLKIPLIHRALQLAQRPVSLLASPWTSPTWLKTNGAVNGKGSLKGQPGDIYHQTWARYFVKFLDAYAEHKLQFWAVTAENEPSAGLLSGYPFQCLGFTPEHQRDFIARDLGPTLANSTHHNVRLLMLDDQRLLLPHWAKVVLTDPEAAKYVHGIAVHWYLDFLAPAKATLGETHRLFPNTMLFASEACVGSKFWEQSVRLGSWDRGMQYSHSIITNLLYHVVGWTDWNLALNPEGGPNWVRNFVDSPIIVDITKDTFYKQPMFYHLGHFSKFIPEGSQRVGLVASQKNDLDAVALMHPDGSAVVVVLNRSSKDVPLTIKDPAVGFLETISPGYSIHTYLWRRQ

NC12CC3CC(CC(C3)C1)C2
outcome [1]: inactive
activity change, negative = inhibition ([2]; at 17.2 µM (top of the series)): 5.54% (inactive)
activity change, negative = inhibition ([2]; at 38 µM (top of the series)): -1.81% (inactive)
outcome [3]: inactive
Potency [4]: > 46 µM (inactive) and > 20.6 µM (inactive)
Potency [5]: > 46 µM (inactive) and > 20.6 µM (inactive)
outcome [6]: inactive

CN1C(C(=O)Nc2ccccn2)=C(O)c2ccccc2S1(=O)=O
outcome [1]: inactive
Potency [7]: inactive and 20 µM (active)
activity change, negative = inhibition ([2]; at 17.2 µM (top of the series)): 9.4% (inactive) and 2.14% (inactive) and -3.58% (inactive)
activity change, negative = inhibition ([2]; at 38 µM (top of the series)): -8.1% (inactive)
outcome [3]: inactive
Potency [5]: > 46 µM (inactive) and > 20.6 µM (inactive)
outcome [6]: inactive

CC(C)C(=O)Nc1ccc([N+](=O)[O-])c(C(F)(F)F)c1
outcome [1]: inactive
Potency [7]: 2 µM (active) and 316 nM (active)
Potency [8]: > 92 µM (inactive)
Potency [9]: 53.5 µM (inactive)
Potency [10]: > 92 µM (inactive)
Potency [11]: > 92 µM (inactive)
activity change, negative = inhibition ([2]; at 17.2 µM (top of the series)): -0.457% (inactive)
activity change, negative = inhibition ([2]; at 38 µM (top of the series)): 9.16% (inactive)
outcome [3]: inactive
outcome [6]: inactive
activity change, negative = cytotoxicity [12]: -119% (active)
outcome [13]: inactive
Potency [14]: 39.8 µM (active)
Potency [15]: inactive
Potency [16]: inactive

CS(=O)(=O)Nc1ccc([N+](=O)[O-])cc1Oc1ccccc1
outcome [1]: inactive
Potency [7]: 15.8 µM (active) and 12.6 µM (active)
activity change, negative = inhibition ([2]; at 17.2 µM (top of the series)): -5.4% (inactive) and -1.94% (inactive)
outcome [3]: inactive
outcome [6]: inactive

Cc1cc(C(C)(C)C)c(O)c(C)c1CC1=NCCN1
outcome [1]: inactive
Potency [7]: inactive
outcome [3]: inactive
Potency [5]: > 46 µM (inactive) and > 20.6 µM (inactive)
outcome [6]: inactive

Cc1cc(C(C)(C)C)cc(C)c1CC1=NCCN1
outcome [1]: inactive
Potency [7]: inactive
outcome [3]: inactive
Potency [5]: > 46 µM (inactive) and > 20.6 µM (inactive)
outcome [6]: inactive

COc1ccc(CCN(C)CCCC(C#N)(c2ccc(OC)c(OC)c2)C(C)C)cc1OC (centres undefined)
outcome [1]: inactive
Potency [17]: > 92 µM (inactive)
Potency [9]: > 92 µM (inactive)
Potency [11]: > 92 µM (inactive)
Potency [18]: > 92 µM (inactive)
outcome [3]: inactive
outcome [6]: inactive
activity change, negative = cytotoxicity [12]: -16.5% (inactive)
outcome [13]: inactive
Potency [15]: inactive
Potency [16]: inactive

COc1nc(C)nc(Cl)c1NC1=NCCN1
outcome [1]: inactive
Potency [7]: inactive
activity change, negative = inhibition ([2]; at 17.2 µM (top of the series)): -14.9% (inactive)
activity change, negative = inhibition ([2]; at 38 µM (top of the series)): 10.4% (inactive)
outcome [3]: inactive
Potency [5]: > 46 µM (inactive) and > 20.6 µM (inactive)
outcome [6]: inactive

NCCCCCC(=O)O
outcome [1]: inactive
Potency [7]: inactive
activity change, negative = inhibition ([2]; at 17.2 µM (top of the series)): -9.25% (inactive)
activity change, negative = inhibition ([2]; at 38 µM (top of the series)): 21.3% (inactive)
outcome [3]: inactive
Potency [5]: > 46 µM (inactive) and > 20.6 µM (inactive)
outcome [6]: inactive

CCOC(=O)c1ncn2c1CN(C)C(=O)c1cc(F)ccc1-2
outcome [1]: inactive
Potency [7]: 1.58 µM (active)
activity change, negative = inhibition ([2]; at 38 µM (top of the series)): -1.55% (inactive)

Cn1c(=O)c2[nH]cnc2n(C)c1=O
outcome [1]: inactive
Potency [7]: inactive
Potency [17]: > 92 µM (inactive)
Potency [8]: > 92 µM (inactive)
Potency [9]: > 92 µM (inactive)
Potency [10]: > 92 µM (inactive)
Potency [11]: > 92 µM (inactive)
Potency [18]: > 92 µM (inactive)
activity change, negative = inhibition ([2]; at 17.2 µM (top of the series)): -8.18% (inactive) and -8.96% (inactive) and 7.57% (inactive)
activity change, negative = inhibition ([2]; at 38 µM (top of the series)): 8.38% (inactive)
outcome [3]: inactive
outcome [6]: inactive
activity change, negative = cytotoxicity [12]: 8.85% (inactive)
Potency [19]: inactive
outcome [13]: inactive
Potency [14]: inactive
Potency [15]: inactive
Potency [16]: inactive

O=c1c(-c2ccc(O)cc2)coc2cc(O)cc(O)c12
outcome [1]: inactive
Potency [7]: 10 µM (active) and 5.01 µM (active)
Potency [17]: > 92 µM (inactive)
Potency [9]: > 92 µM (inactive)
Potency [10]: > 92 µM (inactive)
Potency [11]: > 92 µM (inactive)
activity change, negative = inhibition ([2]; at 38 µM (top of the series)): -8.04% (inactive)
outcome [3]: inactive
Potency [5]: > 46 µM (inactive)
outcome [6]: inactive
activity change, negative = cytotoxicity [12]: 0.0672% (inactive)
Potency [19]: 25.1 µM (active)
outcome [13]: inactive
viability change, negative = cytotoxic [15]: -86.9% (active)

CN1CCC(=C2c3ccccc3CC(=O)c3sccc32)CC1
outcome [1]: inactive
Potency [7]: inactive
activity change, negative = inhibition ([2]; at 17.2 µM (top of the series)): -94.3% (active)
outcome [3]: inactive
Potency [5]: > 46 µM (inactive) and > 20.6 µM (inactive)
outcome [6]: inactive

CC[C@@]1(O)C(=O)OCc2c1cc1n(c2=O)Cc2cc3c(CN(C)C)c(O)ccc3nc2-1
Potency [20]: > 11.4 µM (inactive)
activity change, negative = inhibition [7]: -17.9% [at 2.29 µM] (inactive)
Potency [5]: > 9.22 µM (inactive)
activity change, negative = inhibition [6]: 4.05% [at 11.4 µM] (inactive)

CN(C)c1nc(N(C)C)nc(N(C)C)n1
outcome [1]: inactive
activity change, negative = inhibition ([2]; at 17.2 µM (top of the series)): 2.19% (inactive) and 4.9% (inactive)
activity change, negative = inhibition ([2]; at 38 µM (top of the series)): 6.06% (inactive)
outcome [3]: inactive
Potency [5]: > 46 µM (inactive) and > 20.6 µM (inactive)
outcome [6]: inactive

Clc1ccc(C(c2ccccc2Cl)C(Cl)Cl)cc1 (centres undefined)
Potency [10]: > 92 µM (inactive)
activity change, negative = cytotoxicity [12]: -100% (active)
Potency [19]: inactive
outcome [13]: inactive
Potency [16]: inactive

NCCc1cnc[nH]1
outcome [1]: inactive
activity change, negative = inhibition ([2]; at 38 µM (top of the series)): 2.96% (inactive)
outcome [3]: inactive
Potency [5]: > 46 µM (inactive)
outcome [6]: inactive

CCCCc1oc2ccccc2c1C(=O)c1cc(I)c(OCCN(CC)CC)c(I)c1
outcome [1]: inactive
activity change, negative = inhibition ([2]; at 17.2 µM (top of the series)): 4.27% (inactive)
outcome [3]: inactive
outcome [6]: inactive
